Rows were chosen to be rich in hits. Some 19% of all compounds tested hit in one or more screens of this group.
HepG2 viability = counter-screen for TGF-b inhibitors: cytotoxicity in HepG2 cells; HepG2 CAGA-GFP viability, ATP luminescence, 18 h; Potency, µM (series often up to 46.1 µM), for inactives: at the highest dose activity change, negative = cytotoxicity, usual class: cytotoxic; actives 0.76% (n = 410,000); AID 588856; further: potency means the concentration at half of the fitted maximal effect
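HepG2 CAGA-GFP cells (1000/well, DMEM with 1% FBS) received compound, then TGF-beta at 500 pg/mL final, and were incubated 18 hours at 37 degrees C. Viability was read by CellTiter-Glo luminescence. Media-only wells were set as complete cell-killing and DMSO as no toxicity.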
IL1B secr inh = blocks inflammasome-driven IL-1 beta release; actives 4.7% (n = 360,000); THP-1 LPS/ATP IL-1B secretion, AlphaLISA, 16 h; hits give low values; activity change, % at 57.5 µM; in the data active means activity change below about -50%; inconclusive means mostly about -30% to -49%; further: on the % scale 0 is the no-effect control and ±100 the full control effect
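THP-1 cells pretreated 1 hr with compounds (up to 57.5 uM final), then stimulated with LPS (250 ng/mL final) plus ATP (1.25 mM final); secreted IL-1B measured by AlphaLISA after 16 hr, decreased signal indicating inhibition.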
TDP1 block = TDP1 (human) enzyme inhibition; Q9NUW8; recombinant TDP1, AlphaScreen DNA substrate cleavage; Potency, µM (series often up to 130 µM), without a hit: top-dose activity change, negative = inhibition, usual class: inhibitors; actives 0.28% (n = 350,000); AID 485290; further: potency means the concentration at half of the fitted maximal effect; on the % scale 0 is the no-effect control and ±100 the full control effect; nearly all actives have a fitted effect of over 40% in size
Target sequence (Q9NUW8 whole entry, looked up): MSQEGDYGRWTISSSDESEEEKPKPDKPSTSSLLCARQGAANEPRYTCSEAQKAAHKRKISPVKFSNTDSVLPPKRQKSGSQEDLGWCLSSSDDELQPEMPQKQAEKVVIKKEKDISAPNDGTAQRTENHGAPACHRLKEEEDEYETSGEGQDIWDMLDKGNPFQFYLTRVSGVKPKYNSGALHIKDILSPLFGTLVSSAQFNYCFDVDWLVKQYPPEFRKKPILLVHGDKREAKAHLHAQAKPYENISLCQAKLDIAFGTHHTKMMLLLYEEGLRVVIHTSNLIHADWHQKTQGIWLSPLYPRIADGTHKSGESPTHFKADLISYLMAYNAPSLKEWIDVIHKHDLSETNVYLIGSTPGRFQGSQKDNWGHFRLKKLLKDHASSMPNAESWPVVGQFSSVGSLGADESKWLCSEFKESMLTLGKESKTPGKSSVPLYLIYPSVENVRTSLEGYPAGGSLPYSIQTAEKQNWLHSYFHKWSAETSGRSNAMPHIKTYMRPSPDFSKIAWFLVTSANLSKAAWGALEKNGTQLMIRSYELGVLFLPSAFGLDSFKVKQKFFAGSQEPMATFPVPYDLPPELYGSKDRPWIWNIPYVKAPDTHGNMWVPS
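Signal: AlphaScreen proximity between streptavidin donor and anti-FITC acceptor beads on intact substrate. Reaction: Tdp1 1 nM, substrate 15 nM final, 5 min RT after 15 min compound preincubation.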
DT40 TDP1 no CPT = qHTS for Inhibitors of human tyrosyl-DNA phosphodiesterase 1 (TDP1): qHTS in cells in absence of CPT; DT40 Tdp1-/- hTDP1 cells, no CPT, ATP luminescence, 48 h; Potency, µM (highest dose often 46.2 µM), for inactives: at the highest dose activity change, negative = growth inhibition, hits mostly inhibitors; actives 15% (n = 420,000); further: potency means the concentration at half of the fitted maximal effect; on the % scale 0 is the no-effect control and ±100 the full control effect; nearly all actives have a fitted effect of over 55% in size
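Readout: luminescence from CellTiter-Glo after 30 min in the dark at RT. Cells: DT40 Tdp1-/- with stable hTDP1, 400/well. Exposure: compounds alone, ≥48 hr, 37 °C.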
TGFb inhibitor = blocks TGF-b signaling; HepG2 CAGA-GFP TGF-b/SMAD3 reporter, GFP fluorescence, 18 h; TGF-beta stimulated, 500 pg/mL final; Potency, µM (top dose mostly 46.1 µM), for inactives: at the highest dose activity, negative = inhibition, most hits filed as inhibitors; actives 1.2% (n = 410,000); further: potency means the concentration at half of the fitted maximal effect; on the % scale 0 is the no-effect control and ±100 the full control effect; nearly all actives have a fitted effect of over 65% in size
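Using HEPG2 CAGA-GFP reporter cells at 1000 cells/well, we pinned test compounds, stimulated with recombinant TGF-beta (500 pg/mL final) and measured total well GFP after 18 h.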
DT40 TDP1 CPT = DT40-hTDP1 cell growth loss with CPT | chicken DT40 Tdp1-/-;hTDP1 cells + 20 nM CPT, ATP luminescence, 48 h | Potency, µM (titrated, usually from 46.2 µM), for the others: top-dose activity change, negative = growth inhibition, hits mostly inhibitors | actives 12% (n = 420,000); further: potency means the concentration at half of the fitted maximal effect; on the % scale 0 is the no-effect control and ±100 the full control effect; nearly all actives have a fitted effect of over 55% in size
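Cell growth measured by CellTiter-Glo luminescence after a minimum 48 h, 37 C compound exposure with 20 nM CPT in Tdp1-knockout DT40 cells stably expressing hTDP1, seeded 400/well; qHTS titration format.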
Starred values were filed as active, the others as inactive; ? = inconclusive; . = no result shown; [ ] = remark or other dose. Unless noted, the call rests on the fitted dose curve; in most records, active means well fitted curve in the direction sought with a large enough effect; inconclusive means small, poorly fitted or top-dose-only effect, or another doubt; inactive means no such curve, though single readings can be large; an effect the other way counts as inactive or inconclusive.

SMILES	HepG2 viability	IL1B secr inh	TDP1 block	DT40 TDP1 no CPT	TGFb inhibitor	DT40 TDP1 CPT
CN1CCN(CCCNC(=O)C2CC(=O)N(C3CCCCC3)C2)CC1 (centres undefined)	10%	17	4%	7%	-4%	6%
O=C(CN1CCN(S(=O)(=O)c2ccc(Br)cc2)CC1)N/N=C/c1cccs1	3%	-7	5%	-29%	-12%	-2%
CCN(CC)C(=O)Cn1cc(C(=O)C(=O)NCCc2c[nH]c3ccccc23)c2ccccc21	-1%	-21	5%	-15%	13%	-28%
CCc1ccc(NS(=O)(=O)c2[nH]ncc2C(=O)OC)cc1	0%	.	-6%	?	18%	-16%
Cc1ccc(S(=O)(=O)N(C)c2ccc(OC(C)C(=O)N(C)c3ccccc3)cc2)cc1 (centres undefined)	-27%	6	0%	18µM*	-6%	15µM*
Cn1c(-c2cccc(Br)c2)cnc1NCc1cccc(F)c1	-38%	.	6%	?	0%	?
COc1ccc(Cl)cc1C(=O)NCC(c1ccc(N(C)C)cc1)N1CCCC1 (centres undefined)	-8%	.	4%	?	-1%	?
O=C(CSc1nc2ccccc2nc1Cc1ccccc1)Nc1ccc2c(c1)OCO2	4%	.	-3%	?	11%	?
Cn1c(=O)c2c(nc(SCC(=O)Nc3ccccc3F)n2Cc2ccccc2F)n(C)c1=O	1%	.	8%	2.9µM*	1%	-27%
CCOC(=O)c1c(NC(=O)CCN2CCOCC2)sc(C)c1-c1ccccc1	-11%	-78*	1%	23µM*	-22%	21µM*
O=C(Nc1ccc(-c2nc3ccccc3[nH]2)cc1)c1ccc2c(c1)OCO2	8.9µM*	44	8%	18µM*	7.9µM*	?
COc1ccc(NC(=O)N2CCc3c(sc4c3CCCC4)C2c2ccc(F)cc2)cc1 (centres undefined)	-17%	.	-1%	21µM*	?	?
COc1ccc(C2c3cc(OC)c(OC)cc3CC(=O)N2c2ccc(C)cc2)cc1 (centres undefined)	-33%	.	4%	21µM*	10%	13µM*
CN(Cc1ccccc1)c1ccc(-c2nc(-c3ccco3)no2)cc1[N+](=O)[O-]	3%	.	6%	?	?	?
COc1cccc(C(=O)CC(=O)C(=O)Nc2cc(OC)ccc2OC)c1	-8%	22	.	23µM*	-12%	18µM*
Cn1c2ccccc2c(=O)c2c(=O)n(C3CCCCCC3)c(C3CCCCC3)nc21	5%	28	1%	13µM*	?	15µM*
Cc1ccc(-c2cnc(C(O)c3ccc(Cl)c(Cl)c3)[nH]2)cc1 (centres undefined)	-100%	-4	.	15µM*	?	?
Cc1ccc(O)c(C2=NNC(c3ccc(Cl)cc3)C2)c1 (centres undefined)	-20%	2	8%	?	-9%	?
CCc1ccccc1NC(=O)Cn1c(=O)n(CCCCCC(=O)NCc2ccc(C)cc2)c(=O)c2sccc21	9%	.	0%	?	6%	?
Fc1ccc(C(c2nnnn2C2CCCC2)N2CCN(Cc3ccccc3)CC2)cc1 (centres undefined)	-3%	-54*	4%	?	10%	18µM*
O=c1c2ccccc2sn1-c1ccc(Cl)cc1Cl	-58%	-105*	.	2.9µM*	?	6.5µM*
CN1C2=CC=CC=CC2=[N+](C)C12C=CC(=[N+]([O-])[O-])C=C2[N+](=O)[O-] (centres undefined)	3%	3	-1%	?	0%	?
Cc1ccc(OC(=O)c2cc(-c3ccc4c(c3)OCCO4)on2)c(C)c1	-1%	.	-12%	-4%	0%	-3%

Bioassay records as filed in PubChem BioAssay.
